TLR9-MyD88 block: blocks human TLR9 binding to MyD88. CHO BLA complementation TLR9-MyD88, CCF4 FRET ratio. 340,000 compounds, 0.21% hits. inhibition, % at 4.98 µM. AID 504734;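 active = inhibition above the mean over all tested compounds plus 3 SD, cut at about 21% in these data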;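 also: 0% = DMSO only wells and 100% = clavulanate BLA inhibitor control wells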
Neddyl block: blocks human cullin neddylation; P61081+Q13564; TR-FRET cullin neddylation, biochemical; inhibition, % at 25 µM; 360,000 compounds, 0.58% hits; AID 651699; in the data active = inhibition above about 36%
GC-B act: GC-B (human) receptor activation; AID 1920062; HEK293-GC-B cells, CNP EC30, cGMP TR-FRET; 0% at EC30 CNP, 100% saturating CNP; P20594; activation, % at 10 µM; 370,000 compounds, 0.11% hits;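 active = activation at 10 µM reaching about 35% in either raw or pattern-adjusted values, limit read from the data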
TLR4 MyD88 comp: inhibitors of human TLR4-MyD88 binding | O00206+Q99836 | HeLa CL3-4 TLR4/MyD88 BLA complementation, FRET ratio | inhibition, % at 8.4 µM | 200,000 compounds, 0.18% hits | AID 861; in the data active = inhibition above about 25%;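 also: 0% = vehicle and 100% = reference inhibitor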
GC-A act: GC-A (human) enzyme activation | activation, % at 10 µM | 370,000 compounds, 0.14% hits | HEK293 GC-A cells, cGMP TR-FRET, EC30 ANP; 0% at EC30 ANP, 100% saturating ANP; in the data active = activation above about 40%
NOD2-RIPK2 inh: inhibitors of human NOD2-RIPK2 interaction. 360,000 compounds, 0.38% hits. CHO BLA complementation NOD2-RIPK2, CCF4 ratio. AID 624267. O43353. inhibition, % at 4.98 µM; in the data active = inhibition above about 21%;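 also: 0% = vehicle only and 100% = reference blocker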
Target sequence (O43353 whole entry, looked up): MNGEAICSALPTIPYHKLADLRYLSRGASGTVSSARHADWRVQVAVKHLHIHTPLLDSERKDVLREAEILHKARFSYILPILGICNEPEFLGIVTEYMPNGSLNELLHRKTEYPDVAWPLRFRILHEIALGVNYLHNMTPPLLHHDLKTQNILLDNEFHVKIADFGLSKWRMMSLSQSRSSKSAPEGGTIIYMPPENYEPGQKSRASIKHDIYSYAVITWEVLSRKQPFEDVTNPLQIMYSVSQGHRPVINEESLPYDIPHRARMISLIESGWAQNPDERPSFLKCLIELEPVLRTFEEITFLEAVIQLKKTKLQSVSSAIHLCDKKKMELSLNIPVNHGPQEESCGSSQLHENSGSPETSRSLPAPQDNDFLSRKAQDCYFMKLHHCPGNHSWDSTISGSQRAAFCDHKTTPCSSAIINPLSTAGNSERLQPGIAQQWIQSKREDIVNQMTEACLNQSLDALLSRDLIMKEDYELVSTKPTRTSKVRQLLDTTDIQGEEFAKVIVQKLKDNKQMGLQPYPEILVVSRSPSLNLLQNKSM
Neddyl conf: confirmation of human cullin neddylation inhibitors. shares compounds with Neddyl block. TR-FRET cullin neddylation biochemical assay. calls only at 25 µM. 1,800 compounds, 13% hits. AID 652217; in the data active = inhibition above about 40%;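 also: neddylation substrate is the cullin 1 ring ligase complex with SKP2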
An asterisk follows results filed as active. Hits are enriched below; roughly 1.2% of the tested compounds scored in any of these assays.

`COc1cccc(CO[C@H]2C=C[C@@H](c3ccccc3)O[C@@H]2COC(C)=O)c1` gave GC-B act 0.8 and GC-A act 2.3.
COc1cc2[nH]c(=O)n(C3CCCCC3)c(=O)c2cc1OC was read as TLR9-MyD88 block 1.8, Neddyl block -0.1, GC-B act -3.6, TLR4 MyD88 comp 6.5, GC-A act -8.9 and NOD2-RIPK2 inh 0.4.
`CC(C)NCC(O)COCc1ccc(Cl)cc1` (configuration not stated) gave TLR9-MyD88 block -7.0, Neddyl block -3.7, GC-B act 0.2, TLR4 MyD88 comp -6.2, GC-A act 3.8 and NOD2-RIPK2 inh -8.4.
Screening CCOC(=O)C1=C(C)NC(C)=C(C(=O)OCC)C1C(=O)OCC(=O)NCc1ccco1 returned TLR9-MyD88 block -12.2, Neddyl block 35.8, GC-B act 1.4, GC-A act 0.5 and NOD2-RIPK2 inh -3.9.
`Cc1cccc(N2CCN(C(=O)c3cccc(N4CCCC4=O)c3)C(C)C2)c1` (configuration not stated) gave TLR9-MyD88 block -18.5, Neddyl block -8.0, GC-B act 3.5, GC-A act -1.2 and NOD2-RIPK2 inh -7.8.
Screening Cc1ccc2c(c1)COc1c3ccc(C(=O)N[C@@H](C)CO)cc3nn1-2 returned TLR9-MyD88 block -1.3, Neddyl block 53.8*, GC-B act 0.2, GC-A act 3.0 and NOD2-RIPK2 inh -8.9.
Screening CCC[C@H]1[C@@H](NCc2ccccc2)CC[C@@]23CCCN2C(=O)CCC[C@@H]13 returned GC-B act -22.2 and GC-A act -14.5.
For O=C(C1CCCN(S(=O)(=O)c2cccc3ccccc23)C1)N1CCN(Cc2ccccc2)CC1 (configuration not stated) the results were GC-B act 5.8 and GC-A act 1.4.
For CCCCc1c(O)n2c(nc3ccccc32)[nH]c1=O the results were TLR9-MyD88 block -6.0, Neddyl block 60.0*, GC-B act -1.3, TLR4 MyD88 comp -13.3, GC-A act 2.8, NOD2-RIPK2 inh 4.3 and Neddyl conf active.
For Cc1c(Cl)ccc2sc(NC(=O)C3CC3)nc12 the results were TLR9-MyD88 block 6.4, Neddyl block -10.8, GC-B act -7.0, GC-A act 54.7* and NOD2-RIPK2 inh -10.9.
Cc1ccc2c(c1)COc1c3ccc(C(=O)NC(C)C)cc3nn1-2 was read as TLR9-MyD88 block -0.3, Neddyl block 51.2*, GC-B act 2.9, GC-A act 3.7, NOD2-RIPK2 inh -2.2 and Neddyl conf active.
`Cc1cnc(NC(=O)c2ccc(-c3ccc([N+](=O)[O-])cc3)o2)s1` gave TLR9-MyD88 block -7.4, Neddyl block -9.7, GC-B act -3.5, GC-A act 0.2 and NOD2-RIPK2 inh -6.8.
For CCN(CC)CCCNc1nc(C)cc(COC)c1C#N the results were TLR9-MyD88 block -1.7, Neddyl block 43.2*, GC-B act 3.2, TLR4 MyD88 comp -0.8, GC-A act 2.7, NOD2-RIPK2 inh -8.6 and Neddyl conf inactive.
Screening NC(=O)N/N=C\c1cc(Br)ccc1O returned TLR9-MyD88 block -5.5, Neddyl block 41.3*, GC-B act 6.2, TLR4 MyD88 comp -3.1, GC-A act -2.0, NOD2-RIPK2 inh 5.2 and Neddyl conf inactive.
Screening O=S(=O)(c1ccc(Cl)cc1)N1c2ccccc2Oc2nc3ccccc3nc21 returned TLR9-MyD88 block -2.0, Neddyl block 40.6*, GC-B act -3.5, TLR4 MyD88 comp 4.8, GC-A act -11.2, NOD2-RIPK2 inh -0.8 and Neddyl conf inactive.
`COc1cc(CN2CCNC(=O)C2CC(=O)NCCCC2CCCC2)cc(OC)c1` (configuration not stated) gave TLR9-MyD88 block -7.2, Neddyl block 7.7, GC-B act -8.9, GC-A act -6.7 and NOD2-RIPK2 inh -13.9.
CC(C)[C@@H](NC(=O)C1CCN(C(=O)[C@@H]2CCCN2C(=O)OC(C)(C)C)CC1)C(=O)NCc1ccc(F)cc1 was read as TLR9-MyD88 block 2.4, Neddyl block 4.6, GC-B act -3.0, GC-A act 2.8 and NOD2-RIPK2 inh 4.2.
CCOC(=O)c1c(C)nc2sc(C(N)=O)c(N)c2c1-c1ccccc1 was read as TLR9-MyD88 block -1.8, Neddyl block 22.8, GC-B act -22.4, TLR4 MyD88 comp 6.4, GC-A act -20.4 and NOD2-RIPK2 inh 1.8.
For Cc1cc(N2CCN(C(=O)OC(C)(C)C)C[C@H]2C)ccc1N1CCN(Cc2ccccc2)[C@@H](C)C1 the results were GC-B act 3.2 and GC-A act 1.0.
CC1CCCCN1C(=O)C1CCN(c2nc(-c3ccccc3)nc3c2CCC3)CC1 (configuration not stated) was read as TLR9-MyD88 block -7.9, Neddyl block 14.5, GC-B act -3.7, GC-A act -2.0 and NOD2-RIPK2 inh 3.0.
`Cc1csc2ncc(C(=O)NCCC(c3ccccc3)c3ccccc3)c(=O)n12` gave TLR9-MyD88 block -2.0, Neddyl block 23.5, GC-B act -4.9, GC-A act 0.7 and NOD2-RIPK2 inh 0.3.
`Cc1ccc2c(c1)COc1c3ccc(C(=O)NCCO)cc3nn1-2` gave TLR9-MyD88 block -3.7, Neddyl block 52.8*, GC-B act -2.1, GC-A act -1.4, NOD2-RIPK2 inh -23.7 and Neddyl conf active.
CCOC(=O)C1=C(CSc2nc3c(cc2C#N)CCC3)OC(N)=C(C#N)C1c1ccccc1 (configuration not stated) was read as TLR9-MyD88 block -56.0, Neddyl block 34.0, GC-B act 4.0, TLR4 MyD88 comp -5.4, GC-A act 3.9 and NOD2-RIPK2 inh -0.5.
COc1cccc(/C=C/C(=O)N2CCN(S(=O)(=O)c3ccccc3)CC2)c1 was read as TLR9-MyD88 block 1.1, Neddyl block 41.2*, GC-B act -1.6, GC-A act -0.1, NOD2-RIPK2 inh 2.1 and Neddyl conf inactive.
Screening Cc1cccc(-n2ncc3c(NCCCO)ncnc32)c1 returned TLR9-MyD88 block 0.6, Neddyl block 38.9*, GC-B act 0.5, TLR4 MyD88 comp -2.6, GC-A act 0.8, NOD2-RIPK2 inh -13.9 and Neddyl conf inactive.
COC(=O)c1ccc2[nH]c3c(c2c1)CC(C)CC3 (configuration not stated) was read as TLR9-MyD88 block 10.3, Neddyl block 40.4*, GC-B act -5.5, GC-A act -4.7, NOD2-RIPK2 inh 4.9 and Neddyl conf active.
`CCOC(=O)c1[nH]c2ccc(C)cc2c1N` gave TLR9-MyD88 block -4.6, Neddyl block 22.0, GC-B act -1.0, TLR4 MyD88 comp -6.4, GC-A act -2.3 and NOD2-RIPK2 inh 5.4.
CCOC(=O)c1ccc(N/C=C\C(=O)c2cccc(OC)c2)cc1 was read as TLR9-MyD88 block -5.4, Neddyl block -74.4, GC-B act -1.6, TLR4 MyD88 comp -4.0, GC-A act 6.9 and NOD2-RIPK2 inh -6.5.

Source: PubChem BioAssay (several laboratories)
